Measured values as given in PubChem BioAssay AID1003 (National Center for Advancing Translational Sciences (NCATS), 2008).
Calls of active or inactive are those of the source.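 The calls were made as follows: active = compounds that block the bacterial enzyme AmpC beta-lactamase with detergent present and have a measured Ki; inactive = the rest.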

What follows are molecules tested against Beta-lactamase (Escherichia coli (strain K12)) (UniProt P00811) (assay: Confirmation Cuvette-Based Assay for Inhibitors of AmpC Beta-Lactamase (assay with detergent)). Conditions: purified AmpC, nitrocefin hydrolysis absorbance, 0.01% Triton.
Beta-lactamase (Escherichia coli (strain K12)), sequence (P00811 whole entry, looked up): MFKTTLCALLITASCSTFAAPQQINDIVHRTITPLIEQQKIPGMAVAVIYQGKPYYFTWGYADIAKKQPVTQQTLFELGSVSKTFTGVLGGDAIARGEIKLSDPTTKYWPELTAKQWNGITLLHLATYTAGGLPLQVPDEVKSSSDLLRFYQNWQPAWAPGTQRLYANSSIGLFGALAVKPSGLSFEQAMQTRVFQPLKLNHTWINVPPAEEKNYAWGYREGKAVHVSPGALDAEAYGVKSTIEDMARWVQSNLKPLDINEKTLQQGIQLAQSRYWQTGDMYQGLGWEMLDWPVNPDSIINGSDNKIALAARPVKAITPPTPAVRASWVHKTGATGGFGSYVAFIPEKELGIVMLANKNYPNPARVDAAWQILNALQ
Protocol: NIH Molecular Libraries Screening Centers Network [MLSCN] NIH Chemical Genomics Center [NCGC] MLSCN Grant: MH079825-01 Assay Provider: Shoichet, Brian K. This aggregation profiling approach exploits the sensitivity of aggregate formation to detergent. Inhibition of b-lactamase is measured in the presence and absence of 0.01% Triton X-100 (Feng 2007). This particular assay is a confirmation of previous qHTS (Inglese, 2006), Pubchem AID 584, assay with presence of 0.01% Triton X-100. For a related assay without detergent, see AID 585. Compounds that inhibit only in the absence of detergent are considered likely promiscuous aggregators. This confirmation assay is a cuvette-based screen of an oxadiazole carbamate series which is an expansion around docking hit Pubchem SID 4244870.
Reactions were performed in methylacrylate cuvettes in 1 mL of reaction volume. The beta-lactamase assay contained 1 nM AmpC beta-lactamase, 200 uM Nitrocefin and varying amounts of Triton X-100 (either 0.00002% or 0.1%). Compound and enzyme were incubated for 5 minutes before the reaction was initiated by addition of substrate. Nitrocefin hydrolysis was monitored as an increase in absorption at 482 nm on an Agilent 8453 UV-visible spectrophotometer at room temperature.

Ki, active:
Cc1ccc(C[C@H](C(=O)O)N2C(=O)c3ccc(C(=O)O)cc3C2=O)c(C)c1 17 µM, Cn1cc(C[C@H](C(=O)O)N2C(=O)c3ccc(C(=O)O)cc3C2=O)c2ccccc21 17 µM, O=C(O)c1ccc2c(c1)C(=O)N([C@H](Cc1ccc3ccccc3c1)C(=O)O)C2=O 14 µM, O=C(O)c1ccc2c(c1)C(=O)N([C@H](Cc1c[nH]c3ccccc13)C(=O)O)C2=O 17 µM, CC(C)(C)c1ccc(C[C@H](C(=O)O)N2C(=O)c3ccc(C(=O)O)cc3C2=O)cc1 11 µM, O=C(O)c1ccc2c(c1)C(=O)N([C@H](Cc1cccc3ccccc13)C(=O)O)C2=O 5 µM, O=C(O)c1ccc2c(c1)C(=O)N([C@H](Cc1c3ccccc3cc3ccccc13)C(=O)O)C2=O 12 µM, O=C(O)c1ccc2c(c1)C(=O)N([C@H](Cc1ccc(-c3ccccc3)cc1)C(=O)O)C2=O 15 µM
